# Source: PMC4336329 (PLoS ONE, 2015)
# Screen size: about 310,000 compounds; about 14,000 (4.5%) showed an effect of 50% or more. Effects have a minus sign here. The full list was thinned out, with strong results kept by preference.
# Biological target: human ether-à-go-go-related gene (hERG) potassium channel (human, UniProt Q12809)
# Test: primary screen, population patch clamp on CHO cells stably expressing hERG; higher = less effect of the substance
# 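Further: peak tail current of the secondary pulse compared with the same well before compound.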
# human ether-à-go-go-related gene (hERG) potassium channel, sequence (Q12809 whole entry, looked up): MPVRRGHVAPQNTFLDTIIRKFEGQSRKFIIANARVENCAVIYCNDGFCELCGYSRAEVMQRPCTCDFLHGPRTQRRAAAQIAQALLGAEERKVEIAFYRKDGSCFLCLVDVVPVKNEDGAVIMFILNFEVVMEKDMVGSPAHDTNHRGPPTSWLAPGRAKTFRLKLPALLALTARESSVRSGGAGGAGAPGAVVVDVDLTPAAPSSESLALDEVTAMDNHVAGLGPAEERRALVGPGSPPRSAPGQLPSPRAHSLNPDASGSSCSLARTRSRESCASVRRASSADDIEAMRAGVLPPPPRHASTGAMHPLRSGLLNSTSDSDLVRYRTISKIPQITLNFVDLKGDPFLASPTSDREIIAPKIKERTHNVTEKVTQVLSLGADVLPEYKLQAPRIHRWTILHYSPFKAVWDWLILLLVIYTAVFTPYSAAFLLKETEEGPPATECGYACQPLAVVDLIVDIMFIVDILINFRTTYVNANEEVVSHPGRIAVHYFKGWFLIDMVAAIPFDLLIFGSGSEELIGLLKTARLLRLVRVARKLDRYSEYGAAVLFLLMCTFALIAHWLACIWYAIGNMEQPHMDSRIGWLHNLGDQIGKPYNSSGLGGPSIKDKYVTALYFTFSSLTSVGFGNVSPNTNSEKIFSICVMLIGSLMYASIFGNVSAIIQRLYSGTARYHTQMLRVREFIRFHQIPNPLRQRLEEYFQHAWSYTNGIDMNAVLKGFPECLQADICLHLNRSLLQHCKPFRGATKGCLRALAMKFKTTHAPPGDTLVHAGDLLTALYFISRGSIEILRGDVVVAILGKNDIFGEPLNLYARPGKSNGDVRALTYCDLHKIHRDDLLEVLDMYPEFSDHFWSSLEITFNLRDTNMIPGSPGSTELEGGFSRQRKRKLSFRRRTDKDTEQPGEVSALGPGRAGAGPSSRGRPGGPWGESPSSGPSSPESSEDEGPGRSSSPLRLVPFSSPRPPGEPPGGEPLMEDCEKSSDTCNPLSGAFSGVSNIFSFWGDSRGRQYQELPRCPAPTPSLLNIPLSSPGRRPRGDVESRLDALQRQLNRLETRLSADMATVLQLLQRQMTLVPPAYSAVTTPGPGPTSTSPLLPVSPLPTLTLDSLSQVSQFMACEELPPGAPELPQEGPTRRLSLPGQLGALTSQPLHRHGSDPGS
row,SMILES,"hERG current change (%, negative = inhibition) at 10uM"
1,COc1ccc(CNS(=O)(=O)c2ccc(-c3ccc(=O)[nH]n3)s2)cc1OC,-29.5%
2,Cc1ccccc1OCC(=O)NCCS(=O)(=O)N1CCN(c2ccc(F)cc2)CC1,-66.6%
3,C=CCn1cc(C(=O)NCCN(CC)CC)c(=O)c2cc(S(=O)(=O)N3CCCCCC3)ccc21,-71.6%
4,CN(C)CCCN(C(=O)c1ccc(S(=O)(=O)N2CCCCCC2)cc1)c1nc2ccc(F)cc2s1.Cl,-73.1%
5,CCC(=O)N1CCc2cc(S(=O)(=O)N3CCc4ccccc43)ccc21,2.61%
6,Cc1cccc(C)c1OC(=O)Cc1ccccc1[N+](=O)[O-],-4.62%
7,Cc1ccc(C(=O)O/N=C(\N)c2nonc2N)cc1,-8.67%
8,CC(C)(O)C(=O)NN(Cc1ccccc1)c1ccccc1,16.2%
9,Cc1ccccc1C(=O)c1cccn1CC(=O)NCCCN1CC(C)CC(C)C1 (stereo not drawn),-72.1%
10,COC(=O)c1c(NC(=O)/C=C/c2ccco2)sc2c1CCC2,17.6%
11,CC1(C)CC(N2CCN(Cc3ccccc3)CC2)=CC(=[N+]2CCCCC2)C1.[I-],7.04%
12,CCOC(=O)c1nnn2c1nc(N1CCN(c3ccccc3)CC1)c1ccccc12,-62.4%
13,Cn1c(Cn2c(=O)sc3ccccc32)nnc1SCc1cccc(F)c1,-11.6%
14,CC(=O)[C@@]1(O)CC[C@H]2[C@@H]3CCC4=CC(=O)CC[C@]4(C)[C@H]3CC[C@@]21C,1.7%
15,COc1cc(C(C)=O)ccc1OCC(O)CN1CCN(c2cc(C)cc(C)c2)CC1 (stereo not drawn),-56.2%
16,O=C(CN1CCN(C(=O)c2ccccc2)CC1)Nc1ccccc1,-20.1%
17,CCc1nnc(NC(=O)CSc2nc3c(c(=O)n2C)SC(C)C3)s1 (stereo not drawn),-2.54%
18,CCCCN(CC)C(=O)Cn1cnc2ccc(S(=O)(=O)N3CCC(C)CC3)cc2c1=O,-57%
19,O=C(NCCCN1CCc2ccccc2C1)C1CCN(S(=O)(=O)N2CCC3(CC2)OCCO3)CC1,-12.4%
20,CCOc1ccc(CCNc2ccc3nnc(-c4ccccc4)n3n2)cc1OCC,1.95%

row,SMILES,"hERG current change (%, negative = inhibition) at 10uM"
1,COc1ccc(C2/C=C\CN(C(=O)OCc3ccccc3)CC(=O)N2Cc2ccc(F)cc2)cc1 (stereo not drawn),-26%
2,Cc1ccc2cccc(Oc3ncnc4sc(C)c(C)c34)c2n1,15.3%
3,Cc1ccc(N2CCN(S(=O)(=O)c3nnc(NC(=O)c4ccco4)s3)CC2)cc1,15.6%
4,Cc1nc([N+](=O)[O-])c(N2CCN(Cc3ccccc3)CC2)n1Cc1ccccc1,-64.3%
5,CCO[C@@H]1OC(C(=O)O)=C[C@H](c2coc3ccccc3c2=O)[C@H]1CCCO,18.9%
6,Cc1ncc(S(=O)(=O)C(C)(C)C)c(N)n1,2.37%
7,O=C(N1CCOCC1)N1CCC(n2nnc3cc(F)ccc32)CC1,-7.65%
8,CSc1cccc(NC(=S)N2CCC(N(C)C(C)C)CC2)c1,-16.2%
9,CC(O)CN1CC(O)=C(c2nc3ccccc3s2)C1=N (stereo not drawn),3.89%
10,CC(CCc1ccc(O)cc1)N1CCC(Oc2ccc(C(=O)N3CCCC3)cc2)CC1 (stereo not drawn),-55.7%
11,COc1ccc(C2C(C(=O)N3CCC4(CC3)OCCO4)CC(=O)N2c2ccc(OC)cc2)cc1 (stereo not drawn),-6.88%
12,CN(C)C(C(=O)NC1CCCCC1)c1ccc(Cl)cc1 (stereo not drawn),4.27%
13,COc1ccc(C(=O)NCc2ncccc2C)cc1OC1CCN(C(C)=O)CC1,9.32%
14,CC1CCN(CCCNC(=O)CN2C(=O)CSc3ccc(S(=O)(=O)N4CCC(C)CC4)cc32)CC1,-54.5%
15,O=C(CSc1nc2ccccc2c(=O)n1CC1CCCO1)N1CCN(c2ccccc2)CC1 (stereo not drawn),-73.4%
16,NC(=O)c1oc2ccccc2c1NC(=O)c1nc2ccccc2s1,6.28%
17,CCCN1C(=O)c2ccccc2NC1c1ccc(Cl)cc1 (stereo not drawn),-7.23%
18,Cc1nc(SCC(=O)NCc2ccco2)nc(C)c1C,-6.76%
19,Nc1c(C(=O)Nc2ccc3c(c2)OCCO3)nnn1Cc1cccc(F)c1,-4.88%
20,COCCN1CCN(Cc2cn(C)nc2-c2ccc(Oc3ccccc3)cc2)CC1,-65.2%

row,SMILES,"hERG current change (%, negative = inhibition) at 10uM"
1,CC[n+]1c(/C=C/c2ccc(OC)c(OC)c2)ccc2ccccc21.[I-],23.5%
2,Cc1cc(S(=O)(=O)N2CCOCC2)c(C)s1,9.26%
3,CN(C)C1=NC[C@H](Cc2ccccc2)N1CC1CCCCCC1,-27.8%
4,Cc1nnsc1SCC(=O)O,-0.15%
5,COC(=O)c1ccc(/C=C/C(=O)O)cc1,11.9%
6,O=S(=O)(Nc1ccccn1)c1ccc(Br)cc1,-2.97%
7,CCN(CC)CCN1C(=O)c2ccccc2NC1c1ccc(F)cc1 (stereo not drawn),-64.3%
8,O=C(CCn1ccc2cc(S(=O)(=O)N3CCCC3)ccc21)NCCc1ccccc1,-16.9%
9,Cc1nc(-c2cccc(NC(=O)c3cccs3)c2)cs1,-23.3%
10,CCOC(=O)c1c(C)sc2c1N(C(=O)CCl)c1cc(Cl)ccc1S2,-3.3%
11,O=C(Nc1ccc([N+](=O)[O-])cc1)c1nc[nH]c1C(=O)NC1CCCCC1,16.2%
12,COc1cccc(NC(=O)c2ccccc2-c2ccccc2C(=O)O)c1,10.1%
13,COc1ccc(NC(=O)CSCc2ccc([N+](=O)[O-])cc2)cc1OC,-17.5%
14,O=C(NCCc1ccc(OC(F)F)cc1)C1CC(=O)N(c2ccc3c(c2)OCCO3)C1 (stereo not drawn),-47.6%
15,Cc1ccccc1Nc1nc(N)nc(COC(=O)C2CCCCC2)n1,8.35%
16,COc1ccc(CCC(=O)NCc2cn3ccccc3n2)cc1,-2.46%
17,COc1ccc(CCN2C(=O)CC(N3CCN(S(=O)(=O)c4ccccc4)CC3)C2=O)cc1OC (stereo not drawn),-5.73%
18,CCOC(=O)c1c(-c2ccccc2Cl)csc1NC(=O)CSc1nc(C)cc(=O)[nH]1,4.37%
19,O=C(CSc1nnc(-c2cccnc2)n1Cc1ccco1)c1ccccc1,-10.3%
20,C=CCc1cc(OC)ccc1OCCOCCN1CCc2ccccc2C1.O=C(O)C(=O)O,-71%
